# The full list was thinned out, with the strongest signals kept by preference.
# B1: CRT-1 (Homo sapiens), P27797 (protein)
# chain: MLLSVPLLLGLLGLAVAEPAVYFKEQFLDGDGWTSRWIESKHKSDFGKFVLSSGKFYGDEEKDKGLQTSQDARFYALSASFEPFSNKGQTLVVQFTVKHEQNIDCGGGYVKLFPNSLDQTDMHGDSEYNIMFGPDICGPGTKKVHVIFNYKGKNVLINKDIRCKDDEFTHLYTLIVRPDNTYEVKIDNSQVESGSLEDDWDFLPPKKIKDPDASKPEDWDERAKIDDPTDSKPEDWDKPEHIPDPDAKKPEDWDEEMDGEWEPPVIQNPEYKGEWKPRQIDNPDYKGTWIHPEIDNPEYSPDPSIYAYDNFGVLGLDLWQVKSGTIFDNFLITNDEAYAEEFGNETWGVTKAAEKQMKDKQDEEQRLKEEEEDKKRKEEEEAEDKEDDEDKDEDEEDEEDKEEDEEEDVPGQAKDEL
# Assays:
# Experiment in all cases: glycan array binding signal (z-score within array); higher = stronger binding
# Settings in all cases: glycan notation: IUPAC condensed, linker removed
# [1] = target: Fuc(a1-2)Gal(b1-4)Fuc(a1-3)]GlcNAc(b1-2)Man(a1-3)[Fuc(a1-2)Gal(b1-4)[Fuc(a1-3)]GlcNAc(b1-2)Man(a1-6)]Man(b1-4)GlcNAc(b1-4)GlcNAc
# Summary of the method: (§1)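 Arrays were curated from the Consortium for Functional Glycomics database, 3228 in total, and kept only where the protein sequence was available. Binding is expressed as a within-array Z-score. This score was averaged across arrays of the same protein sequence at different concentrations or buffers and across linkers, and negative values can be read as non-binding.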
# [2] = target: Fuc(a1-2)Gal(b1-4)GlcNAc(b1-3)[Fuc(a1-3)[Gal(b1-4)]GlcNAc(b1-6)]Gal(b1-4)Glc
# Summary of the method: as §1
# [3] = target: Fuc(a1-2)Gal(b1-4)[Fuc(a1-3)]GlcNAc(b1-2)Man(a1-3)[Fuc(a1-2)Gal(b1-4)[Fuc(a1-3)]GlcNAc(b1-2)Man(a1-6)]Man(b1-4)GlcNAc(b1-4)GlcNAc
# Summary of the method: as §1
# [4] = target: Fuc(a1-2)Gal6S(b1-3)GlcNAc6S
# Summary of the method: as §1
# [5] = target: Fuc(a1-2)[Gal(a1-3)]Gal(b1-3)GlcNAc(b1-3)GalNAc
# Summary of the method: as §1
# [6] = target: Fuc(a1-2)[Gal(a1-3)]Gal(b1-4)[Fuc(a1-3)]Glc
# Summary of the method: as §1
# [7] = target: Fuc(a1-2)[GalNAc(a1-3)]Gal(b1-4)GlcNAc
# Summary of the method: as §1
# [8] = target: Fuc(a1-2)[GalNAc(a1-3)]Gal(b1-4)GlcNAc(b1-2)Man(a1-3)[Fuc(a1-2)[GalNAc(a1-3)]Gal(b1-4)GlcNAc(b1-2)Man(a1-6)]Man(b1-4)GlcNAc(b1-4)GlcNAc
# Summary of the method: as §1
# Fuc(a1-3)GlcNAc = target: Fuc(a1-3)GlcNAc
# Summary of the method: as §1
# [9] = target: Fuc(a1-3)[Gal3S(b1-4)]GlcNAc
# Summary of the method: as §1
# [10] = target: Fuc(a1-3)[Gal3S(b1-4)]GlcNAc6S
# Summary of the method: as §1
# Gal(a1-3)Gal(b1-3)GlcNAc = target: Gal(a1-3)Gal(b1-3)GlcNAc
# Summary of the method: as §1
# [11] = target: Gal(a1-3)Gal(b1-3)[Fuc(a1-4)]GlcNAc(b1-2)Man(a1-3)[Gal(a1-3)Gal(b1-3)[Fuc(a1-4)]GlcNAc(b1-2)Man(a1-6)]Man(b1-4)GlcNAc(b1-4)GlcNAc
# Summary of the method: as §1
# [12] = target: Gal(a1-3)Gal(b1-4)GlcNAc(b1-2)Man
# Summary of the method: as §1
# [13] = target: Gal(a1-3)[Gal(a1-4)]Gal(b1-4)GlcNAc
# Summary of the method: as §1
# [14] = target: Gal(a1-4)Gal(b1-4)GlcNAc(b1-2)Man(a1-3)[Gal(a1-4)Gal(b1-4)GlcNAc(b1-2)Man(a1-6)]Man(b1-4)GlcNAc(b1-4)GlcNAc
# Summary of the method: as §1
# Gal(b1-3)GlcNAc = target: Gal(b1-3)GlcNAc
# Summary of the method: as §1
# [15] = target: Gal(b1-3)GlcNAc(b1-2)Man(a1-3)[Gal(b1-3)GlcNAc(b1-2)Man(a1-6)]Man(b1-4)GlcNAc(b1-4)[Fuc(a1-6)]GlcNAc
# Summary of the method: as §1
# Gal(b1-3)GlcNAc6S = target: Gal(b1-3)GlcNAc6S
# Summary of the method: as §1
# [16] = target: Gal(b1-3)[Fuc(a1-4)]GlcNAc(b1-2)Man(a1-3)[Gal(b1-3)[Fuc(a1-4)]GlcNAc(b1-2)Man(a1-6)]Man(b1-4)GlcNAc(b1-4)GlcNAc
# Summary of the method: as §1
# Gal(b1-4)Gal = target: Gal(b1-4)Gal
# Summary of the method: as §1
# [17] = target: Gal(b1-4)GlcNAc(b1-3)Gal(b1-3)GlcNAc
# Summary of the method: as §1
# [18] = target: Gal(b1-4)GlcNAc(b1-3)Gal(b1-4)GlcNAc(b1-3)Gal(b1-4)GlcNAc(b1-3)Gal(b1-4)GlcNAc(b1-2)Man(a1-3)[Gal(b1-4)GlcNAc(b1-3)Gal(b1-4)GlcNAc(b1-3)Gal(b1-4)GlcNAc(b1-3)Gal(b1-4)GlcNAc(b1-2)Man(a1-6)]Man(b1-4)GlcNAc(b1-4)[Fuc(a1-6)]GlcNAc
# Summary of the method: as §1
# [19] = target: Gal(b1-4)GlcNAc(b1-3)Gal(b1-4)GlcNAc(b1-3)Gal(b1-4)GlcNAc(b1-3)Gal(b1-4)GlcNAc(b1-3)Gal(b1-4)GlcNAc(b1-2)Man(a1-3)[Gal(b1-4)GlcNAc(b1-3)Gal(b1-4)GlcNAc(b1-3)Gal(b1-4)GlcNAc(b1-3)Gal(b1-4)GlcNAc(b1-3)Gal(b1-4)GlcNAc(b1-2)Man(a1-6)]Man(b1-4)GlcNAc(b1-4)GlcNAc
# Summary of the method: as §1
# [20] = target: Gal(b1-4)GlcNAc(b1-3)[Gal(b1-4)GlcNAc(b1-6)]Gal(b1-4)GlcNAc
# Summary of the method: as §1
# [21] = target: Gal(b1-4)GlcNAc(b1-3)[Gal(b1-4)GlcNAc(b1-6)]GalNAc
# Summary of the method: as §1
binder,measurement,setting,value
B1,glycan array binding signal (z-score),[1],1.49
same,glycan array binding signal (z-score),[2],0.038
same,glycan array binding signal (z-score),[3],2.15
same,glycan array binding signal (z-score),[4],0.305
same,glycan array binding signal (z-score),[5],-0.073
same,glycan array binding signal (z-score),[6],-0.424
same,glycan array binding signal (z-score),[7],-0.467
same,glycan array binding signal (z-score),[8],0.117
same,glycan array binding signal (z-score),Fuc(a1-3)GlcNAc,2.63
same,glycan array binding signal (z-score),[9],0.572
same,glycan array binding signal (z-score),[10],0.146
same,glycan array binding signal (z-score),Gal(a1-3)Gal(b1-3)GlcNAc,-0.43
same,glycan array binding signal (z-score),[11],0.078
same,glycan array binding signal (z-score),[12],-0.279
same,glycan array binding signal (z-score),[13],0.255
same,glycan array binding signal (z-score),[14],-0.021
same,glycan array binding signal (z-score),Gal(b1-3)GlcNAc,-0.063
same,glycan array binding signal (z-score),[15],0.223
same,glycan array binding signal (z-score),Gal(b1-3)GlcNAc6S,0.611
same,glycan array binding signal (z-score),[16],2.33
same,glycan array binding signal (z-score),Gal(b1-4)Gal,-0.253
same,glycan array binding signal (z-score),[17],-0.342
same,glycan array binding signal (z-score),[18],1.79
same,glycan array binding signal (z-score),[19],1.75
same,glycan array binding signal (z-score),[20],0.487
same,glycan array binding signal (z-score),[21],-0.095

# From the supplement of paper PMC8728848
